Screening results from PubChem.
Dicer processing = blocks human Dicer maturation of pre-miR-21. 47,000 compounds, 6% hits. Q9UPY3. cat-ELCCA pre-miR-21 Dicer processing, chemiluminescence; active compounds read high. z-score at 25 µM. AID 1347074; in the data active = z-score above about 3, passing the limit was not always enough;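 note: plate controls were vehicle for no effect and no enzyme for full effect; higher signal means more uncleaved substrate so more Dicer inhibition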
Target sequence (Q9UPY3 whole entry, looked up): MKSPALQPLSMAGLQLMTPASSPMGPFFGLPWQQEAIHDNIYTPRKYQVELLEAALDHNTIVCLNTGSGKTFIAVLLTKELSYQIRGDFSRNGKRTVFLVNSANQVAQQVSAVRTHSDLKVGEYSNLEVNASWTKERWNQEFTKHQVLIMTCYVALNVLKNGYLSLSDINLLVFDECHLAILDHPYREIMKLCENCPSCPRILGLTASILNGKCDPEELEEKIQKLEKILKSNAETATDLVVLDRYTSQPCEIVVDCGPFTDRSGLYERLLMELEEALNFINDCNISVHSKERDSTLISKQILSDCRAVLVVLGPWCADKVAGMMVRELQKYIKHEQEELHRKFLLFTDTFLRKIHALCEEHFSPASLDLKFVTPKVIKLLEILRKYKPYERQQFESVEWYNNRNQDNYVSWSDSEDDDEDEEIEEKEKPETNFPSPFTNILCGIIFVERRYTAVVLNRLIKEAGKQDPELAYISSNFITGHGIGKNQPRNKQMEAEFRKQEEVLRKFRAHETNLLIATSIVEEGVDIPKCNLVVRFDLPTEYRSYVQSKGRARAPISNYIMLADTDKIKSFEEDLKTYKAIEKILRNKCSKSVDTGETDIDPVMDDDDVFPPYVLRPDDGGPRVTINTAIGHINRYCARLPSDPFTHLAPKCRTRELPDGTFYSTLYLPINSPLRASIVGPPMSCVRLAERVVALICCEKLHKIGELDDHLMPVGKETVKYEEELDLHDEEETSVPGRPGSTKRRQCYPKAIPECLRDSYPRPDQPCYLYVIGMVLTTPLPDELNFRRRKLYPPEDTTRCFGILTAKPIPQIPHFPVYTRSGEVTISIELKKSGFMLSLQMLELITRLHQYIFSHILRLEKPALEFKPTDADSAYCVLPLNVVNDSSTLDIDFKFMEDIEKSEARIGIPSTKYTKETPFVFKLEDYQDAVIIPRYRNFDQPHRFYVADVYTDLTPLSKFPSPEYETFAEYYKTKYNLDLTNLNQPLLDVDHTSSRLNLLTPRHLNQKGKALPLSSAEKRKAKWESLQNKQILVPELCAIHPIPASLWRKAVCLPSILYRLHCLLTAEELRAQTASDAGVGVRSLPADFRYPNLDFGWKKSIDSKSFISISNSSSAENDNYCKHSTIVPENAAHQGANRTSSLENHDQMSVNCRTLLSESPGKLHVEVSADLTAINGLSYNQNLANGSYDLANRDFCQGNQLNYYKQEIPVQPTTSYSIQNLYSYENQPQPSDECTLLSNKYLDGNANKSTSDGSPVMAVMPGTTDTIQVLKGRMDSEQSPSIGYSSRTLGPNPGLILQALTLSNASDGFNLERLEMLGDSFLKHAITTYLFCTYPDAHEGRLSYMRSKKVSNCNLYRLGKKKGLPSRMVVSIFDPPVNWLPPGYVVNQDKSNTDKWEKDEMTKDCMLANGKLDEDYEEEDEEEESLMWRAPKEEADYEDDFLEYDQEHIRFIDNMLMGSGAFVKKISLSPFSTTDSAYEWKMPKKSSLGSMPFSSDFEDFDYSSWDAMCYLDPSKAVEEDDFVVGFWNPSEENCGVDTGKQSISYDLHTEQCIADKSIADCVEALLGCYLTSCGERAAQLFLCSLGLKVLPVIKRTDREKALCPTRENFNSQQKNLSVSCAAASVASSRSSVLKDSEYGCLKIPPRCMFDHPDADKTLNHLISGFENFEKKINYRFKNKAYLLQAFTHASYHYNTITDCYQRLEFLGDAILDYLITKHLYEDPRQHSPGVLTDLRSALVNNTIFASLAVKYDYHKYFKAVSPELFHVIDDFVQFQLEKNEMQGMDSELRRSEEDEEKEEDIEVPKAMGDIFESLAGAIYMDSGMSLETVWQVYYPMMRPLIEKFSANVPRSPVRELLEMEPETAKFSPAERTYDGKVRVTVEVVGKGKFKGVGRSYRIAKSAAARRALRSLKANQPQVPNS
* marks the source's active call; other numbers are inactive results. The sample as a whole holds a higher share of hits than the screen did.

SMILES	Dicer processing
CC1=C(C(=O)OC2CCCCC2)C(c2coc3ccc(C)cc3c2=O)C2=C(CCCC2=O)N1 (centres undefined)	3.2*
Nc1c(C(=O)Nc2ccccc2)oc2ccccc12	5.4*
COc1ccc(-c2c(N)n(-c3ccccc3)c(=O)c3cc([N+](=O)[O-])ccc23)cc1OC	3.4*
CCCc1cc(=O)oc2cc(OCC(=O)NN)ccc12	0.06
O=c1oc2c(-c3ccccc3Cl)cc(O)cc2s1	3.6*
Cc1ccccc1C(OCCN(C)C)c1ccccc1 (centres undefined)	-0.79
O=C(NC(c1ccccc1O)C(NC(=O)c1ccccc1)c1ccccc1O)c1ccccc1 (centres undefined)	0.42
CCOC(=O)c1cnn(C(=O)c2cccc3ccccc23)c1N	0.05
CCOc1cc(C2N=C(N)Nc3nc4ccccc4n32)ccc1O (centres undefined)	2.4
COc1ccc(OC)c(NS(=O)(=O)c2ccc(Br)cc2)c1	6.1
Cc1cc(=O)oc(C)c1C(=O)OCC(=O)c1ccc(Br)cc1	5*
CC1CCC2C(=O)N(c3ccc(C(=O)OC(C)C(=O)c4ccccc4)cc3)C(=O)C2C1 (centres undefined)	3.1*
COC(=O)COc1ccc(SC(F)(F)F)cc1	-0.39
CCC(=O)C1C(=O)c2ccccc2C1=O	1.7
COC(=O)c1ccc(S(=O)(=O)N(Cc2ccccn2)Cc2ccccn2)n1C	2.1
O=C1c2ccccc2C(=O)C1c1nccc2ccccc12	-0.27
O=C(CC(=O)c1ccccc1O)c1ccc(Cl)cc1	-1
Cn1nc2sc3ccccc3n2c(=O)c1=O	-1.5
Cc1ccc2nc(C3C(=O)c4ccc(O)cc4C3=O)cc(C)c2c1 (centres undefined)	3.7*
COc1ccc(COC(=O)C2=C(C)NC3=C(C(=O)CCC3)C2c2ccc3c(c2)OCO3)cc1 (centres undefined)	0.95
O=C(O)c1ccccc1-c1ccccc1C(=O)Nc1c[nH]c(=O)[nH]c1=O	-2.1
CCCCCOC(=O)CSc1nc(N)c2c3c(sc2n1)COC(C)(C)C3	-0.08
O=C(O)C1C2C=CC(C2)C1C(=O)NCCCN1CCOCC1 (centres undefined)	-0.94
Nc1nc(-c2ccc3ccccc3c2)cs1	0.5
Cc1ccc(Cn2c(NCc3ccco3)nc3c2c(=O)n(C)c(=O)n3C)cc1	0.5
SMILES	Dicer processing
CCOC(=O)c1ccc(-n2nc(C)cc2C)cc1	-0.71
Cc1ccc(C)c(-c2csc(N)n2)c1	3.6*
O=C1c2ccccc2C(=O)C1(Nc1ccc(Cl)c(Cl)c1)c1ccccc1	-0.91
COCCn1c(-c2ccccc2)nc(=S)c2c1CC(C)(C)OC2	-0.39
O=C1CC(Nc2ccc(N3CCCCC3)cc2)C(=O)N1c1ccccc1F (centres undefined)	3.3*
Cc1ccc(S(=O)(=O)Nc2cccc3ccccc23)cc1	2.9
O=C(CSc1nnc(Cn2nnc3ccccc32)n1-c1ccccc1)c1ccc(Cl)cc1	1.9
Cc1ccc(-c2cc3ccccc3[nH]2)cc1	16*
O=C1/C(=C\c2ccccc2)N=C(c2ccccc2)N1c1ccccc1	-0.09
Cn1c2c(c(=O)n(C)c1=O)C(c1ccccc1)C(C#N)=C(N)O2 (centres undefined)	-3.2
O=C1CC(c2ccc(Cl)cc2)CC2=C1C(c1cccnc1)n1c(nc3ccccc31)N2 (centres undefined)	-0.56
COc1cc(CO)c(CC(=O)N/N=C/C=C/c2ccccc2)cc1OC	0.47
Cc1nc([N+](=O)[O-])c(Sc2nc3ccccc3o2)n1Cc1ccccc1	-1
CSc1nc(-c2ccc(Cl)cc2)c(C#N)c(=O)n1C	-5.7
CC(=O)N1N=C(c2ccccc2)OC1c1ccc([N+](=O)[O-])s1 (centres undefined)	-1.3
Cn1cnnc1SCC(=O)n1c2c(c3ccccc31)CCCC2	1.1
Cc1ccc(-c2cn3ccc(C)cc3n2)cc1	1.1
CCOc1cc(-c2ccc(OC)cc2)cc(=O)c2c(C)oc(C)c12	-0.25
CCC(C)NC(=O)CN1C(=O)c2ccccc2S1(=O)=O (centres undefined)	0.07
CCCc1cnc(N2CCN(S(=O)(=O)c3sc4ccc(Cl)cc4c3C)CC2)nc1	-1.1
N#Cc1c(-c2ccc(Cl)cc2)nc(N/N=C/c2cccs2)[nH]c1=O	3.5*
O=C1C(=O)N(CCCN2CCOCC2)C(c2ccc(Cl)cc2)/C1=C(\O)c1ccccc1 (centres undefined)	-1.1
COc1ccc2c(c1)nc1n2CN(CC2CCCO2)CN1Cc1ccccc1 (centres undefined)	-1.8
Cc1ccc(C)c(S(=O)(=O)Nc2ccc3oc4c(c3c2)C(=O)CCC4)c1	-1.4
NC(=O)Cn1nc2sc3ccccc3n2c(=O)c1=O	-1.3
SMILES	Dicer processing
CCOC(=O)c1c(NCc2cc(OC)ccc2O)sc2c1CCC2	4.1*
Cc1cc(C)c(C#N)c(SC(C(=O)NC(C)(C)C)c2ccccc2)n1 (centres undefined)	1
COC(=O)c1csc(S(=O)(=O)N=S(C)(=O)c2ccccc2)c1OC (centres undefined)	-1.1
Cc1cccc(NCN2C(=O)CCC2=O)n1	-0.35
CS(=O)(=O)CS(=O)(=O)Nc1ccc2c(c1)OCCO2	0.39
Cc1nn(-c2ccc([N+](=O)[O-])cc2)c(N)c1C(N)=S	-1.5
Cc1c(C)c(C)c(S(=O)(=O)Oc2ccc([N+](=O)[O-])cc2)c(C)c1C	4.7*
COc1ccc(CN2CCN(Cc3ccco3)CC2)c(OC)c1	3.6*
COc1ccccc1NC(=O)Nc1ccccc1OC	12
Cn1c(-c2ccccc2)cnc1NCc1ccc(F)cc1F	1.3
Cc1ccc(N=Cc2cc(-c3ccccc3)oc2S)c(C)c1	-0.72
COC(=O)C1=C(C)NC(=O)CC1c1ccc(C(C)C)cc1 (centres undefined)	-0.44
Cc1nn2c(C(F)(F)F)cc(-c3ccccn3)nc2c1-c1ccccc1	-1.2
Cc1ccc(NC(c2cccnc2)c2ccc3cccnc3c2O)cc1C (centres undefined)	-0.31
Cc1ccc(OCc2nc(-c3ccncc3)no2)cc1	-2.4
CSC1=N/C(=C\c2ccc(Cl)cc2)C(=O)N1CCOc1ccc(Cl)cc1	3.6*
O=C(c1ccncc1)N(c1ccc2oc(=O)sc2c1)S(=O)(=O)c1ccc(Br)cc1	2.1
Cc1ccc(-c2nc3sc(C)c(C)c3c(=O)o2)cc1	0.59
Cc1cc(C)nc(-n2ncc3c2CC(c2ccccc2C)CC3=O)n1 (centres undefined)	-2
Cc1ccc2c(c1)C(=O)C(=O)N2CCCOc1ccc(C(C)(C)C)cc1	0.65
COc1cccc(-c2c(OC)cccc2C2CCCCN(C)C2=O)c1 (centres undefined)	1.1
O=C(Nc1ccccc1)c1nc(-c2ccccc2)n(-c2ccccc2)n1	0.27
CCOC(=O)Cc1c(C(=O)OCC)[nH]c(C)c1C(=O)OCc1ccccc1	-0.76
COc1cccc(-c2cnc(NCc3ccc(Br)cc3)n2C)c1	0.77
Cc1ccc(C(=O)NC2(O)C(=O)c3ccccc3C2=O)cc1C	-6.4
COc1ccccc1/C=C/c1nn2c(Cc3ccccc3)nnc2s1	-0.57
O=C1C2CC=C(Cl)CC2C(=O)N1CC1Cc2ccccc2CO1 (centres undefined)	0.75
CCN1C(=O)C2(/C(=C(/O)c3ccc(OC)cc3)C(=O)C(=O)N2CCCOC)c2ccccc21 (centres undefined)	2
